High-throughput results: PubChem BioAssay, National Center for Advancing Translational Sciences (NCATS)
D1 antag: blocks dopamine activation of the human D1 receptor | HEK293 TREx D1 cells, calcium flux, dopamine EC80; stronger effect = lower value | activity change, negative = inhibition, % at 10 µM | actives 3.2% (n = 360,000) | AID 504652; in the data active = activity change below about -30%
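Antagonism measured as reduced calcium response to an EC80 dopamine addition following 180 s compound pre-read; cells were inducible HEK293 Trex D1 plated overnight at 30 C, read kinetically at 1 cycle/sec.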
D1 potentiator: potentiators of human D1 dopamine receptor. HEK293 TREx D1 cells, calcium flux, dopamine EC20 potentiation. potentiation, % at 10 µM. actives 0.036% (n = 360,000). AID 504651; in the data active = potentiation above about 30%
TRPV1 PAM: enhances activation of the human vanilloid receptor TRPV1. potentiation, % at 8.33 µM. Q8NER1. AID 540277. TRPV1-expressing cells, Fluo-8 calcium influx, capsaicin EC20 potentiation. actives 0.02% (n = 320,000); in the data active = potentiation above about 80%; inconclusive = between about 30% and that limit
Target sequence (Q8NER1 whole entry, looked up): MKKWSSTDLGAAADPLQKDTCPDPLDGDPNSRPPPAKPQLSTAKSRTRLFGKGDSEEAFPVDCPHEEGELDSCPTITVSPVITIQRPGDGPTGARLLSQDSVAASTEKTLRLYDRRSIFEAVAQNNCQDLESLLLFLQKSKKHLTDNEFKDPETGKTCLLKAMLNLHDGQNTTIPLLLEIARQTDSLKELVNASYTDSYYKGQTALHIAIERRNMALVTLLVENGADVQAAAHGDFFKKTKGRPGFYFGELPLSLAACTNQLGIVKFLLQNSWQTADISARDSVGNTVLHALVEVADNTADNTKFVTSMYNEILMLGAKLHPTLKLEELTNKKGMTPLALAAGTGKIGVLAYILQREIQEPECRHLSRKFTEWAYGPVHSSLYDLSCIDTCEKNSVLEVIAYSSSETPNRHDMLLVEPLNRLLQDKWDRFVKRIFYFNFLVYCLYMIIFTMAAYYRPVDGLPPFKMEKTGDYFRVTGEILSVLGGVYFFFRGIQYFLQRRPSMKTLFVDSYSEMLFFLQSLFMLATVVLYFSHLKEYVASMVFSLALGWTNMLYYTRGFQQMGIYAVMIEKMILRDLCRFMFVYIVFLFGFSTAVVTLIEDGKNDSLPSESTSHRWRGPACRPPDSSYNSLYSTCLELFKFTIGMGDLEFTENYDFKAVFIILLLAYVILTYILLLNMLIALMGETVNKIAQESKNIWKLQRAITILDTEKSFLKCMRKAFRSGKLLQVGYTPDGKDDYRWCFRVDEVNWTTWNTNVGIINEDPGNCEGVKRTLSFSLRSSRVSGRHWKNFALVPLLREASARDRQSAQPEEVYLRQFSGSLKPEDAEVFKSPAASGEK
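Cells expressing TRPV1 were dye-loaded with Fluo-8 and read kinetically: 10 s baseline, 3 min after compound (agonist portion), then 2 min after EC20 capsaicin (allosteric enhancer portion). Calcium-bound dye fluorescence at 480/520 nm.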
TRPV1 agonist: activates the human vanilloid receptor TRPV1 | Q8NER1 | TRPV1-expressing cells, Fluo-8 calcium influx, agonist mode | activation, % at 8.33 µM | actives 0.19% (n = 320,000) | AID 540275; in the data active = activation above about 80%; inconclusive = between about 30% and that limit
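Fluo-8 calcium influx in TRPV1-expressing cells, kinetic read (ex 480/em 520 nm). Compound added and read 3 min for agonist activity, followed by capsaicin at EC20 final and 2 min further read for enhancement.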
D1 ag: activates the human D1 dopamine receptor. activation, % at 2 µM. HEK293 T-REx D1 cells, calcium flux, agonist mode. actives 1% (n = 360,000); in the data active = activation above about 30%
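Tetracycline-induced HEK293 TREx D1 cells, force-coupled to calcium signalling, were dye-loaded with a no-wash calcium kit. Compound was pin-added after a 10 s baseline. Fluorescence was read kinetically at 1 cycle/s for 180 s, with calcium rises flagged as agonism.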
Numbers stand for hits; - = inactive; ? = inconclusive; . = no result given; ! = repeats disagree. Compounds with a hit are over-represented: about 4.2% of the library has one in this group of screens.

SMILES	D1 antag	D1 potentiator	TRPV1 PAM	TRPV1 agonist	D1 ag
Cn1c(SCC(=O)c2cc(Cl)c(Cl)s2)nnc1-c1ccco1	-68	-	.	.	-
COc1ccc(N2CCN(C(=O)Cc3coc4cc(C)ccc34)CC2)cc1	-	-	-	-	-
CSc1ccccc1NC(=O)Nc1cccc(Cl)c1	-40.1	-	-	?	-
CCCCCCOC(=O)c1ccc(NC(=O)c2cc(OC)c(OC)c(OC)c2Br)cc1	.	-	?	-	46
C(=N\n1cnnc1)/c1nc2ccccc2[nH]1	-34.1	-	-	-	-
COc1cc(NC(=O)CC(c2cccs2)N2Cc3ccccc3C2=O)cc(OC)c1OC (stereo not given)	-	-	.	.	-
COc1ccccc1NC(=O)CSc1nnc(Cc2cccn2C)n1CCc1ccccc1	-31	-	-	-	-
CCCSCCCNC(=O)c1cc2n(n1)CCCN(Cc1ccc(C)cc1)C2=O	-	-	.	.	56
Cc1cccc(C(=O)OCc2cc(=O)n3nc(C4CC4)sc3n2)c1	-31	-	.	.	-
O=S(=O)(c1cccc(Cl)c1)n1c(/C=C/c2ccccc2Cl)nc2ccccc21	-33.2	-	.	.	-
Cc1cc(C)cc(C(N)=Nc2cccc(C#N)c2)c1	-50.2	-	-	-	-
COc1ccc(C2=NC(c3ccncc3)=Nc3ccc(OC)cc3N2)cc1	-	-	.	.	-
Cc1cnc(NC(=O)c2cc3c(s2)CCCC3)s1	-	-	-	89	-
O=C(CCNS(=O)(=O)c1ccc(Cl)cc1)N1CCOCC1	-32	-	-	-	-
Cc1ccc2nc(/C(C#N)=C/c3ccc(-c4ccccc4C(=O)O)o3)[nH]c2c1	-	-	-	-	49
Cn1c(N)c(C(=O)COC(=O)/C=C/c2ccc(F)cc2)c(=O)n(C)c1=O	-	-	-	-	-
CC1CCCCN1C(=O)c1ccc(COc2ccc([N+](=O)[O-])cc2)o1 (stereo not given)	-36	-	-	-	-
Cc1cc(C)cc(Nc2cc(C(=O)NCc3ccccc3)c3ccccc3n2)c1	-	-	.	.	-
CSc1nc(N)c(C#N)c(-c2ccc(Cl)cc2)c1C#N	-32	-	-	-	-
COc1ccc(C)cc1NC(=O)NC(C)c1ccncc1 (stereo not given)	-32	-	-	-	-
CN1CCN(C(=O)c2ccccc2-c2nc(-c3ccc(Cl)cc3)no2)CC1	-	-	-	-	-
Cc1ccc(-c2cc(-c3n[nH]c(=S)n3C)c3ccccc3n2)cc1	-37.1	-	-	?	-
O=C(NCCCN1CCN(c2ccccc2F)CC1)C1CCCN(S(=O)(=O)c2cnc[nH]2)C1 (stereo not given)	-53.0	-	.	.	-
COc1cc(Cl)c(C)cc1NC(=O)CCc1nc2cccnc2n1-c1ccccc1	-	-	.	.	-
COc1c(C(=O)Nc2ccc(CN3CCOCC3)cc2)cc2ccccc2c1Br	-31	-	-	-	-
SMILES	D1 antag	D1 potentiator	TRPV1 PAM	TRPV1 agonist	D1 ag
COc1ccc(Cl)cc1NC(=O)NC(C)c1ccncc1 (stereo not given)	-	-	-	-	-
O=C(c1cc2c(=O)oc3ccccc3c2s1)N1CCN(c2cccc(Cl)c2)CC1	-	-	.	.	-
CCOC(=O)N1CCc2c(sc3c2c(=O)n(Cc2ccccc2)c(=O)n3CC(=O)Nc2cccc(CC)c2)C1	-	-	.	.	-
O=C(NC1CCCCCC1)C1CCN(C(=O)N2CCOc3ccc(Cl)cc32)CC1	-	-	.	.	-
Cc1ccc(NC(=O)C2CCC(=O)N2C(=O)OCc2ccccc2)cc1 (stereo not given)	-	-	-	-	-
CC(OC(=O)/C(C#N)=C/c1ccc(N(C)C)cc1)C(=O)N(C)c1ccccc1 (stereo not given)	-	-	-	?	70.0
CCOc1cccc2cc(-c3nc4sc5c(c4c(=O)[nH]3)CCC(C)C5)c(=O)oc12 (stereo not given)	-	-	.	.	-
COCCCNC(=O)Cn1ncc2c(=O)oc3ccccc3c21	-30.3	-	-	-	-
CC(=O)c1ccc(NC(=O)CSc2cn(CC(=O)N(C(C)C)C(C)C)c3ccccc23)cc1	-	-	.	.	-
O=C(CCc1cn(Cc2ccc(F)cc2)c2ccccc12)NCCc1ccc(Cl)cc1	-	-	.	.	-
CCOc1ccccc1CN1CCN(Cc2[nH]c3ccccc3c2C)CC1CCO (stereo not given)	-	-	-	-	56
CCn1cc(S(=O)(=O)c2ccccc2)c(=O)c2cc(C)ccc21	-	-	.	.	-
O=C(Nc1ccc(CN2CCOCC2)cc1)c1ccc(Cl)cc1	-	-	-	-	-
O=C1NC(=O)/C(=C\c2ccccc2Oc2ccc(F)c(F)c2)S1	-34	-	-	-	-
COc1cc(/C=C2\SC(=O)N(CC(=O)Nc3ccccc3F)C2=O)cc(Cl)c1O	-	-	-	?	130.5
COc1ccccc1N1C(=O)C2C3C=CC(C3)C2C1=O (stereo not given)	-	-	-	-	-
Cc1ncc(CO)c(CNc2ccc(Oc3ccccc3)cc2)c1O	-37.0	-	-	-	-
C=CCN1C(=O)C(CC(=O)Nc2ccc(C)cc2)SC1=Nc1c(C)n(C)n(-c2ccccc2)c1=O (stereo not given)	-	-	-	-	-
O=C(C1CCN(S(=O)(=O)c2cccc3nsnc23)CC1)N1CCc2ccccc2C1	-44	-	-	-	-
CCCCc1nc(Cl)c(CO)n1Cc1ccc(-c2ccccc2-c2nn[nH]n2)cc1	-	-	-	-	-
CCN(CC)CCNC(=O)c1ccc2c(=O)n3nc(Nc4ccccc4)sc3nc2c1	-	-	.	.	-
CC1CC(C)CN(CCCNC(=O)c2ccc3c(c2)N(Cc2ccccc2)C(=O)c2ccccc2S3=O)C1 (stereo not given)	-	-	-	-	80
Cn1c(N)c(C(=O)COC(=O)/C=C/c2cccc(Br)c2)c(=O)n(C)c1=O	-33	-	-	-	-
Cc1ccc(OCc2ccc(-c3nc(C#N)c(NCc4ccccc4Cl)o3)o2)cc1	-	-	.	.	-
COc1ccc(OC)c(NC(=O)COC(=O)/C=C/c2ccc(Cl)cc2)c1	-33	-	-	-	-
SMILES	D1 antag	D1 potentiator	TRPV1 PAM	TRPV1 agonist	D1 ag
CNC(=O)Nc1ccc(C2SCCS2)cc1	-	-	-	-	-
COc1ccc(OCCCn2cc(/C=C3/C(=N)N4C=C(C)SC4=NC3=O)c3ccccc32)cc1	-	-	-	-	-
O=C(CCC(=O)N1CCOc2ccc(Cl)cc21)NCCCN1CCN(Cc2ccccc2)CC1	-	-	-	-	-
O=C1c2ccccc2S(=O)(=O)N1Cc1nnc(-c2ccccc2Br)o1	-	-	-	-	-
Cc1ccc(C)c(CN2C(=O)c3ccccc3S(=O)(=O)c3ccc(C(=O)NCCCN4CCCC(C)C4)cc32)c1 (stereo not given)	-	-	.	.	-
O=C(COC(=O)C1CC(O)CN1S(=O)(=O)c1ccccc1[N+](=O)[O-])c1ccc[nH]1 (stereo not given)	-	-	-	-	-
